The text below walks through data of PubChem BioAssay (NCATS).

For assay [1], the target named is Calcium and integrin-binding protein 1 (Homo sapiens) (UniProt Q99828). Briefly: Primary qHTS for Identification of Calcium Integrin Binding Protein 1 (CIB1) Competitor (AID 1508620).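 Note: GST tagged CIB1 binding a fluorescein labelled alphaIIb integrin peptide tracer; top concentration of the series differs between compounds; % is set by controls: 0 for no effect and ±100 for the full control effect.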 In a few lines: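 CIB1-GST (1 uM final) and compound incubated 15 min at room temperature before adding FITC-alphaIIb peptide tracer (100 nM final). Competition for binding read by fluorescence polarization (ex 480, em 540) after another 15 min at room temperature.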
Calcium and integrin-binding protein 1 (Homo sapiens), sequence (Q99828 whole entry, looked up): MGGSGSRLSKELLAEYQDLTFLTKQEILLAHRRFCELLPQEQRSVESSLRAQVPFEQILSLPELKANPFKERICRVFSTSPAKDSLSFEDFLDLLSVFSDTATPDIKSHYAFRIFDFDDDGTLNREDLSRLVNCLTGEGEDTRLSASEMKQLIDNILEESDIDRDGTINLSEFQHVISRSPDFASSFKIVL

Assay [2] has as its target Rap guanine nucleotide exchange factor 3 (Homo sapiens) (UniProt O95398). Briefly: Confirmatory qHTS for agonist of cAMP-regulated guanine nucleotide exchange factor 3 (EPAC1) (AID 1645881).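 Note: EPAC1 catalysed release of BODIPY-GDP from Rap1B seen as fluorescence loss; 100% = effect of cAMP agonist control; nearly all actives have a fitted effect of over 75% in size.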
For assay [3], the target named is Rap guanine nucleotide exchange factor 4 (Homo sapiens) (UniProt Q8WZA2). Briefly: Confirmatory qHTS for agonist of cAMP-regulated guanine nucleotide exchange factor 4 (EPAC2) (AID 1645884).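 Note: nucleotide exchange releases bodipy-GDP from Rap1 and this lowers its fluorescence; % is set by controls: 0 for no effect and ±100 for the full control effect; nearly all actives have a fitted effect of over 65% in size.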 In general terms: In qHTS, concentration-response curves come from the screen itself.
Rap guanine nucleotide exchange factor 4 (Homo sapiens), sequence (Q8WZA2 whole entry, looked up): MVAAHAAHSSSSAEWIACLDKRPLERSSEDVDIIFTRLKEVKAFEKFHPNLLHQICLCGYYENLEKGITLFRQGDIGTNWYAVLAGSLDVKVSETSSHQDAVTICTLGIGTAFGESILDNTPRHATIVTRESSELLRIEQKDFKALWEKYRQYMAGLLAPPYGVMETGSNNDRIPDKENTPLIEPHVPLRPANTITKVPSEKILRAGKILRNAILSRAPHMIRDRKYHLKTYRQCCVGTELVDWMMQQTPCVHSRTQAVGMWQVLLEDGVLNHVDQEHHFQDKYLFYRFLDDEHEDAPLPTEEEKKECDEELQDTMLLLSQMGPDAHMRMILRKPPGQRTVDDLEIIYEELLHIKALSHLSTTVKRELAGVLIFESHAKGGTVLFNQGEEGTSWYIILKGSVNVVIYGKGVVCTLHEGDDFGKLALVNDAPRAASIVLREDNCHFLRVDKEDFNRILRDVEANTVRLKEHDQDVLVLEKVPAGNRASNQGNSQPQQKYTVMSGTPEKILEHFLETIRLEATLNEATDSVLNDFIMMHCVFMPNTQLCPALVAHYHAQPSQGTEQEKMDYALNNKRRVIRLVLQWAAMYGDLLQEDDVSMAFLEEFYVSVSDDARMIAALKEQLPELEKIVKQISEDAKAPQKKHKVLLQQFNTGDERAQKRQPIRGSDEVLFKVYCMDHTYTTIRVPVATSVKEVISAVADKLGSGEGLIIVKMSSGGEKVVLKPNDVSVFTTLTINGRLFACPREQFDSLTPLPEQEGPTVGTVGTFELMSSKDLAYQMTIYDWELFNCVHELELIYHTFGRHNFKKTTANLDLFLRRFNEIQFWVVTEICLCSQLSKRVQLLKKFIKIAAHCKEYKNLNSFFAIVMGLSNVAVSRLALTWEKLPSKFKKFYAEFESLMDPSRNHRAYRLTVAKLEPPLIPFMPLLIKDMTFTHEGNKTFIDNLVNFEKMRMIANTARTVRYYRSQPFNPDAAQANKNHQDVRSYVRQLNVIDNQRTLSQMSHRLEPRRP
Assay [4] has the same target. Briefly: Confirmatory qHTS for antagonist of cAMP-regulated guanine nucleotide exchange factor 4 (EPAC2) (AID 1645885). For activity change, negative = inhibition: % is set by controls: 0 for no effect and ±100 for the full control effect. Note: nearly all actives have a fitted effect of over 25% in size. Note: potency is the fitted concentration of half-maximal effect.
In assay [5] the target is Rap guanine nucleotide exchange factor 3 (Homo sapiens) (UniProt O95398). Briefly: Counterscreen qHTS for antagonist of cAMP-regulated guanine nucleotide exchange factor 3 (EPAC1) (AID 1645888). Note: % of control where 0% means no effect. In outline:
(§1)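 Rap1B-BODIPY-GDP 250 nM + GDP 50 uM; cpds 7-pt, final 9.74 nM–152 uM (activator mode) or from 7.32 nM upwards (inhibitor mode); RT; FI 480/540 nm at 5 and 30 min, then ± cAMP, reread.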
On the technique in general: The purpose of a counterscreen is to sort out artefacts and off-target activity.

Assay [6] has the same target. Briefly: Counterscreen qHTS for agonist of cAMP-regulated guanine nucleotide exchange factor 3 (EPAC1) (AID 1645889). Note: % of control where 0% means no effect; nearly all actives have a fitted effect of over 40% in size. In a few lines: as §1
For assay [7], the target named is Glutathione peroxidase 1 (Homo sapiens) (UniProt P07203). Briefly: Primary qHTS Assay for Inhibitors of Recombinant Selenoprotein Glutathione Peroxidase 1 (GPX1) (AID 1845191). Note: nearly all actives have a fitted effect of over 65% in size. In outline: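 NADPH consumption tracked by fluorescence at 340/450 nm between t=0 and t=15 min, room temperature. Final mix: 10 nM GPX1, 100 nM glutathione reductase, 1 mM GSH, 0.5 mM NADPH, 0.5 mM cumene hydroperoxide, 0.01% BSA; 30 min compound–enzyme preincubation.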
Glutathione peroxidase 1 (Homo sapiens), sequence (P07203 whole entry, looked up): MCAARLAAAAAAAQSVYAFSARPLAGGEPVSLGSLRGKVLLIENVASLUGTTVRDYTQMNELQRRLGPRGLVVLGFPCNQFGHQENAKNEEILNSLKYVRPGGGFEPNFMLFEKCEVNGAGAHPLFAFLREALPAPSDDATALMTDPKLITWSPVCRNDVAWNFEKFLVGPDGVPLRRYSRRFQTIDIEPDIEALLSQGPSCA

The target in assay [8] is Mitogen-activated protein kinase 10 (Mus musculus) (UniProt Q61831). Briefly: JNK3 AlphaScreen Assay (AID 530; active = well fitted curve in either direction with a large enough effect, not every such curve was filed as active;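 note: kinase came from lysate of stimulated human HepG2 cells; signal reports phosphorylation of biotinylated GST-cJun 1-79 at Ser73 with 10 µM ATP; series mostly up to about 57 µM; % is set by controls: 0 for no effect and ±100 for the full control effect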). In outline: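 Kinase buffer: 20 mM Tris-HCl pH 7.6, 10 mM MgCl2, 1 mM DTT, 0.1 mM Na3VO4, 0.01% Tween-20; ATP 10 uM. Substrate biotin-GST-cJun(1-79), enzyme from activated HepG2 lysates. Detection by Ser73 phospho-antibody AlphaScreen.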
Background: Bead proximity is the source of the signal in Alpha formats.

The target in assay [9] is Rap guanine nucleotide exchange factor 3 (Homo sapiens) (UniProt O95398). Briefly: Confirmatory qHTS for antagonist of cAMP-regulated guanine nucleotide exchange factor 3 (EPAC1) (AID 1645880). Note: nearly all actives have a fitted effect of over 55% in size. Note: potency is the fitted concentration of half-maximal effect. In outline: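 Released BODIPY-GDP fluoresces less than Rap1-bound BODIPY-GDP; the signal is followed at 480/540 nm at 5-min intervals over 30 min, after 5 min at room temperature. Reactions contain 100 nM EPAC1, 250 nM RAP1B-BODIPY-GDP and 50 uM GDP; results are normalized to ATA and DMSO.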
Rap guanine nucleotide exchange factor 3 (Homo sapiens), sequence (O95398 whole entry, looked up): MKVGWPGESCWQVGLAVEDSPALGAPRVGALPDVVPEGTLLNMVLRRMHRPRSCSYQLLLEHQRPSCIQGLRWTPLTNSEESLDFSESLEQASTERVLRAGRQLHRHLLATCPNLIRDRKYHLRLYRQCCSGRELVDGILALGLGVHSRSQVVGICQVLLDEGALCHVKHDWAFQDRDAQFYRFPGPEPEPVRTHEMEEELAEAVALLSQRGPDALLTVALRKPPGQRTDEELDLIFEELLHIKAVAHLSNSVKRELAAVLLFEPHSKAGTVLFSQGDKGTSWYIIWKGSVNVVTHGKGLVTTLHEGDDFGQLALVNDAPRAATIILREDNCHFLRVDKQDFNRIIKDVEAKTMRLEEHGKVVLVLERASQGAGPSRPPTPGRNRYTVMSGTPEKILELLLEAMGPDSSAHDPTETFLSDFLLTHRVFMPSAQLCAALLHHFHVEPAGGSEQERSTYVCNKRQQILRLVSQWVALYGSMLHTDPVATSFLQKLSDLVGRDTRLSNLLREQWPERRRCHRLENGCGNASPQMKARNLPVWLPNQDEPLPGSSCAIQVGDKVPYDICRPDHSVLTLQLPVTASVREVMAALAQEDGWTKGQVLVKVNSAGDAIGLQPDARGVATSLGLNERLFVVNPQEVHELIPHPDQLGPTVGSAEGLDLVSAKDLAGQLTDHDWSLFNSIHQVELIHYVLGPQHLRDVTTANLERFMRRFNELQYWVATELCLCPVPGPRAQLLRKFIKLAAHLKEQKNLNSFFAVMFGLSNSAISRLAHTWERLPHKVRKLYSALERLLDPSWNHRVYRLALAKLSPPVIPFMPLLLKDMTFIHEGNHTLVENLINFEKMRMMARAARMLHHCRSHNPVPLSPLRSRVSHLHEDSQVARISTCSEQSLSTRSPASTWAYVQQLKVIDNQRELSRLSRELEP

Records with an inconclusive call do not appear. Unmarked numbers belong to inactive results. Calls of active or inactive are those of the source. Unless noted, calls come from the whole dose curve; as a rule, active = well fitted curve in the direction sought with a large enough effect; inconclusive = small, poorly fitted or top-dose-only effect, or another doubt; inactive = no such curve, though single readings can be large; an effect the other way counts as inactive or inconclusive.

On to `CC(=O)NC(c1cc(Cl)c2ccccc2c1O)C(C)C` (stereo not given), for which the Potency entry in assay [1] was “inactive”. In addition, the outcome in [2] and in assay [5] was inactive. In addition, the values for the activation in assay [3] and in assay [6] were 9.17% [at 17.1 µM] and 8.27% [at 30.8 µM], respectively. Besides, in assay [4], the activity change, negative = inhibition is -39.3% [at 12.7 µM].
With `CC(C)(C)n1nc(Cc2cccc([N+](=O)[O-])c2)c2c(N)ncnc21`, the Potency result in [1] and in [7] was “inactive” throughout.
Take `Cc1noc(CN(C)c2ncnc3ccc(-c4ccc5c(c4)OCO5)cc23)n1`: the Potency entry in [1] and in [7] was “inactive” throughout.
In the case of `CCCn1c(C)nc2c(NC3CCN(Cc4ccccc4)C3)nc(C)nc21` (stereo not given), the compound was called inactive in [8]. Besides, in assay [1], the Potency result was “inactive”.
Take `O=C(CSc1nc2ccccc2n1CCc1ccccc1)c1ccc(O)c(O)c1`: the Potency result in assay [1] and in [4] was “inactive” throughout. Further, the Potency in assay [9] is 6.01 µM (active). The compound was classed as inactive in assay [2], in assay [5] and in assay [6].
Turning to `COCCN(CCOC)c1nc(C)nc2c1nc(-c1ccccc1)n2CCCN1CCCCC1C` (stereo not given), the call in assay [8] was inactive. Moreover, in assay [1], the Potency entry is “inactive”.
For `CCC(=O)NC(c1ccco1)c1cc(Cl)c2ccccc2c1O` (stereo not given), the Potency result in [1] is “inactive”. Moreover, the result in assay [2], in assay [3], in [5] and in [6] was inactive. In assay [4], the Potency was 53.6 µM (active).
With `CCC(=O)NC(c1cccs1)c1cc(Cl)c2ccccc2c1O` (stereo not given), the Potency entry in assay [1] and in assay [9] was “inactive” in each case. For the same compound, the compound was classed as inactive in assay [2] and in assay [5]. Moreover, the activation in assay [3] was 0.826% [at 17.1 µM]; in assay [6] it was 29.3% [at 30.8 µM]. Besides, the activity change, negative = inhibition in assay [4] was -13.9% [at 12.7 µM].
With `CCCn1c(C)nc2c(NCCCCN(C)C)nc(C)nc21`, in assay [8], the compound was called inactive. Further, the Potency entry in assay [1] was “inactive”.
